ANO1 block = inhibitors of mouse TMEM16A calcium-activated chloride channel | normalized B-score (activity score, 25-100; higher = stronger inhibition) at 10 µM | 310,000 compounds, 1.2% hits | HEK293 TMEM16A/YFP iodide influx fluorescence, ionomycin | AID 588511;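 active = ratio plate-corrected score three or more library SD toward inhibition, starting fluorescence score within five deviations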;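 note: score derived from kinetic fluorescence span divided by baseline fluorescence per well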
CHT inh = inhibits the human high affinity choline transporter | CHT-expressing cells, membrane potential dye, choline response; active compounds read low | 310,000 compounds, 0.86% hits | B-score at 10 µM;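 active = B-score over 3 SD under the library average, and starting fluorescence ratio not unusually high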;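 note: choline stimulus applied at its EC90 after an EC20 pre-addition; B-score computed on integrated fluorescence ratio after choline addition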
Target sequence (Q9GZV3 whole entry, looked up): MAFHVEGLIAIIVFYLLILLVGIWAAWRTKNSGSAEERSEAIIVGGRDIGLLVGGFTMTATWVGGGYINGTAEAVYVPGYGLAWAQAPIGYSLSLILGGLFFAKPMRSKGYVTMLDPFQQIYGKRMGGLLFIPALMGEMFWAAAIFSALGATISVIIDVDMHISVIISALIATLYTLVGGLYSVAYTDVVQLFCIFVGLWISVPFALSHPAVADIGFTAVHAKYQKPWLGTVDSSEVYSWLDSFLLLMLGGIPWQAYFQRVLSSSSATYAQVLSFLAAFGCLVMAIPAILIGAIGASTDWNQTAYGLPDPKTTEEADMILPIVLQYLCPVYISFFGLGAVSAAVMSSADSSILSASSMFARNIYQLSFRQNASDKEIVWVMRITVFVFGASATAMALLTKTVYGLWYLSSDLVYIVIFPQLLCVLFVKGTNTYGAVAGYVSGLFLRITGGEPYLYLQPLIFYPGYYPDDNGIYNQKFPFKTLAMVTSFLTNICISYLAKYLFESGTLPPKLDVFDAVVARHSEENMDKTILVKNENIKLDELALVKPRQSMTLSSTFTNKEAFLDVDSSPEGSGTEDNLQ
CHT allo act = human CHT allosteric activation; CHT-expressing cells, membrane potential dye, choline EC20; active compounds read high; LV-AA mutant CHT in HEK293 cells; AID 488977; 310,000 compounds, 0.49% hits; B-score at 10 µM;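 active = initial fluorescence not abnormally high and integrated response B-score, plate-corrected, over 3 SD above library mean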
TMEM16A act = mouse TMEM16A channel activation, primary screen | Q8BHY3 | HEK293 TMEM16A/YFP-H148Q/I152L, iodide quench fluorescence; active compounds read low | B-score at 10 µM | 340,000 compounds, 0.3% hits | AID 623877;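 active = fluorescence-ratio B-score plate-corrected deviation score at least 3 library SD below zero, with starting fluorescence score within 5 deviations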;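 note: channel opened by trigger with iodide after compound preincubation; score built on the fluorescence ratio of max minus min over baseline; more negative score means more quench and so TMEM16A activation or potentiation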
An asterisk follows results filed as active; i = inactive; nt = no result shown. Shown are actives, neighbours in structure and some others; about 2.3% of the full set was active somewhere.

SMILES	ANO1 block	CHT inh	CHT allo act	TMEM16A act
N#CC1=C(N)Oc2cc(O)c(Cl)cc2C1c1cccnc1 (centres undefined)	i	i	i	-5.22*
COc1ccc(-c2sc3ccccc3c2C#CCO)cc1	25*	i	i	i
COc1cc(NC(=O)CSc2nc3c(c(=O)[nH]2)CCCC3)cc(OC)c1OC	i	i	i	i
O=C1N/C(=C\c2ccc(O)cc2)C(=O)c2ccccc21	25*	i	i	i
Cc1cccc(C)c1OCC(=O)Nc1ccc(NC(=O)c2ccco2)cc1	i	i	i	i
COC(=O)Cc1ccc(NC(=S)NCCCN2CCOCC2)cc1	i	-6.78*	i	i
Cc1ccc(NC(=O)CSc2nn(-c3ccccc3)c(=S)s2)cc1S(=O)(=O)N(C)C	25*	i	i	i
Cc1ccc(S(=O)(=O)/N=C2/NC(=O)/C(=C/c3ccc(Br)o3)S2)cc1	25*	i	i	i
COc1ccc(OCC(O)CN2CCC(CN3C(=O)c4cccc5cccc(c45)C3=O)CC2)cc1 (centres undefined)	i	i	i	i
CCc1ccc(CNc2ccc3c(c2)ncn3CC)cc1	i	i	i	-6.91*
Nc1ccc(C(O)(C(F)(F)F)C(F)(F)F)cc1	i	i	i	i
CC(=O)N(C)c1ccc(OCC(O)CN(Cc2ccco2)S(=O)(=O)c2ccc(C)cc2)cc1 (centres undefined)	i	i	i	i
Cc1ccc(NC(=O)CN(C)CC(=O)Nc2cccc(F)c2)cc1S(=O)(=O)N1CCCCCC1	25*	i	i	i
O=C(C[n+]1ccccc1)c1ccc(Cl)cc1	i	i	i	i
Cc1nc2ccc(NC(=O)Cc3c(F)cccc3Cl)cc2s1	i	i	i	i
CCN=C1S/C(=C\c2cc(Br)c(O)c(OC)c2)C(=O)N1CC	i	i	i	i
O=C(c1cccnc1)N1CCN(Cc2ccc3c(c2)OCO3)CC1	i	i	i	i
CC1=NN(c2ccc(Br)cc2)C(=O)/C1=C/c1ccc(-c2ccccc2C(=O)O)o1	i	-7.23*	i	i
CSc1ccc(CNc2ccc(Cl)cc2)cc1	25*	i	i	i
O=C(NC1CC(=O)N(c2ccc(F)cc2)C1)C(=O)c1c[nH]c2ccccc12 (centres undefined)	i	i	i	i
N#Cc1ccsc1NC(=O)COC(=O)c1cc2ccccc2cc1O	i	i	i	i
Cc1ccc(S(=O)(=O)Oc2ccccc2-c2ccccc2)cc1	nt	nt	nt	-5.36*
Cc1ccc(S(=O)(=O)N2CCC(=O)N(C(COCc3cccc(C)c3)Cc3ccccc3)CC2)cc1 (centres undefined)	i	i	i	-21.9*
O=C(O)c1[nH]c2ccccc2c1NS(=O)(=O)c1ccc(F)cc1	i	i	i	-48.9*
CCCCCCN1C2=NCCN2c2ccccc21	i	i	i	i
SMILES	ANO1 block	CHT inh	CHT allo act	TMEM16A act
COC(=O)c1ccc2c(c1)C(C)(C)C(/C=C/c1ccc(O)cc1)=[N+]2C	i	i	6.49*	i
CCOC(=O)C1=C(C)N=c2s/c(=C/c3cccc([N+](=O)[O-])c3O)c(=O)n2C1c1ccccc1 (centres undefined)	100*	-8.02*	i	i
N#Cc1ccsc1NC(=O)c1ccc(Cl)c([N+](=O)[O-])c1	i	-8.74*	i	i
Cc1cccc(C)c1OCC(=O)Nc1cccc(NC(=O)c2ccco2)c1	100*	i	i	i
Cc1cc2nc3c(=O)[nH]c(=S)[nH]c3nc2cc1NC(=O)C(F)(F)F	i	i	i	-5.15*
Cn1c(N2CCN(c3ccccn3)CC2)nc2c1c(=O)n(Cc1ccc(Cl)cc1)c(=O)n2C	100*	i	i	i
CC(C)(C)OC(=O)C[C@@H]1C/C=C\C[C@H](CC(=O)N(CCO)Cc2ccccc2)C(=O)N[C@H](C(C)(C)C)COC1=O	nt	nt	nt	i
Cc1ccc(CNc2cc(C(=O)O)ccc2Cl)s1	i	i	i	i
Cc1ccccc1CS(=O)(=O)c1nnc([C@H](Cc2ccccc2)NC(=O)OC(C)(C)C)o1	i	i	i	-5.21*
Cn1c(-c2ccc3ccccc3n2)[n+](C)c2ccccc21	i	i	i	i

Assay outcomes from PubChem.
